The values below come from PubChem BioAssay (EPA / NIEHS).

Results filed as inconclusive are left out. Activity calls are given as the source filed them. How the source made its calls, unless noted: active means hit-call score of the fitted dose curve at least 0.9, where 1 is the maximum; inconclusive means response in the unintended direction; inactive means score below 0.9.

Experiment [1] is described as follows: TOX21_p53_BLA_p2_viability: Viability Assessment in the Tox21 HCT-116 p53 Agonism Beta-lactamase Assay, Phase 2 (AID 2283591).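 Further: compound exposure lasted 16 h at 37 °C; actives lower the ATP signal meaning cytotoxicity.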 Put shortly:
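HCT116 p53-bla cells, 4000/well, dosed after 5 h plating (217-fold dilution of DMSO stocks) and incubated 16 h at 37C. Viability taken as cellular ATP by CellTiter-Glo luminescence after 30 min RT; signal loss marks cytotoxicity.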

The target of experiment [2] is Cellular tumor antigen p53 (Homo sapiens) (UniProt P04637). The experiment can be described thus: TOX21_p53_BLA_p2_ratio: Tox21 HCT-116 p53 Agonism Beta-lactamase Assay, Ratio, Phase 2 (AID 2283592). Put shortly:
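DMSO-normalized, positive-direction endpoint derived from the 460 nm/530 nm FRET ratio in HCT116 p53 beta-lactamase reporter cells exposed 16 h at 37C and loaded with CCF4-AM for 2 h.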

The target is the same in experiment [3]. The experiment can be described thus: TOX21_p53_BLA_p3_ratio: Tox21 HCT-116 p53 Agonism Beta-lactamase Assay, Ratio, Phase 3 (AID 2283596). The procedure, abridged:
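Cells were seeded at 4000/well, rested 5 h at 37C, then dosed with DMSO compound solutions (217-fold dilution) for 16 h. CCF4-AM substrate was loaded for 2 h at room temperature, and the 460/530 nm emission ratio was fitted for gain of signal versus DMSO.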

A short description of experiment [4]: TOX21_p53_BLA_p4_viability: Viability Assessment in the Tox21 HCT-116 p53 Agonism Beta-lactamase Assay, Phase 4 (AID 2283597).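 Further: hits lower the luminescence signal meaning cytotoxicity.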 The procedure, abridged:
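In this multiplexed secondary endpoint, HCT116 cells (4000 per well, compound at 5 h, 16 h treatment) received CellTiter-Glo after the beta-lactamase read. Luminescence after 30 min RT reflects ATP, and falling signal marks cytotoxicity.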

Experiment [5] in a line: TOX21_p53_BLA_p5_viability: Viability Assessment in the Tox21 HCT-116 p53 Agonism Beta-lactamase Assay, Phase 5 (AID 2283600). Put shortly: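 Here cell health was gauged by ATP levels in wells holding 4000 cells, each treated 16 h with DMSO-delivered compounds at 217-fold dilution; reduced luminescence marked toxicity.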
The target of experiment [6] is Cellular tumor antigen p53 (Homo sapiens) (UniProt P04637). The experiment can be described thus: TOX21_p53_BLA_p4_ratio: Tox21 HCT-116 p53 Agonism Beta-lactamase Assay, Ratio, Phase 4 (AID 2283601). The procedure, abridged:
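HCT-116 p53 beta-lactamase reporter cells (4000/well) preincubated 5 h, then compound (217-fold dilution of DMSO stock) for 16 h at 37C. CCF4-AM substrate added 2 h at room temperature; 460/530 nm emission ratio fitted upward versus DMSO.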

Experiment [7] shares this target. Kind of experiment: TOX21_p53_BLA_p5_ratio: Tox21 HCT-116 p53 Agonism Beta-lactamase Assay, Ratio, Phase 5 (AID 2283599). Put shortly: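 HCT-116 p53-bla cells (4000/well) plated 5 h, dosed with compound (217-fold DMSO dilution) for 16 h at 37 C; CCF4-AM substrate 2 h at room temperature. Activity is the 460/530 nm emission ratio (405 nm excitation), fitted in gain-of-signal direction versus DMSO.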

In experiment [8] the target is PGR (gene 5241) (UniProt P06401). The experiment can be described thus: TOX21_PR_BLA_Followup_Antagonist_ratio: Tox21 HEK293 Progesterone Receptor (PR) Antagonism Beta-lactamase Follow-Up Assay, Ratio (AID 2283934).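 Further: PR-UAS-bla HEK293T cells stimulated with 1 nM R5020 agonist for 16 hr.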 The procedure, abridged:
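Measured in PR-UAS-bla HEK293T cells co-treated with compound and 1 nM promegestone for 16 hr; beta-lactamase ratio read after 2 h FRET substrate loading, with parallel CellTiter-Glo cytotoxicity.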

Experiment [9] can be described thus: TOX21_PR_BLA_Followup_Agonist_viability: Viability Assessment in the Tox21 HEK293 Progesterone Receptor (PR) Agonism Beta-lactamase Follow-Up Assay (AID 2283935).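 Further: signal loss means lower viability so actives are cytotoxic.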 Put shortly:
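Viability is read as CellTiter-Glo luminescence, where loss of signal indicates cytotoxicity. The cells are PR-UAS-bla HEK293T given compounds for 16 hr at 37C and 5% CO2, in the same wells used for the bla readout.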

Experiment [10] in a line: TOX21_PR_BLA_Followup_Antagonist_viability: Viability Assessment in the Tox21 HEK293 Progesterone Receptor (PR) Antagonism Beta-lactamase Follow-Up Assay (AID 2283936).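 Further: cells exposed to compound with R5020 agonist for 16 h; hits lower the luminescence signal meaning cytotoxicity.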 The procedure, abridged:
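PR-UAS-bla HEK293T cells in medium with 2% charcoal-stripped FBS were treated with compounds plus R5020 for 16 hr at 37C. After the beta-lactamase read, CellTiter-Glo was added to the same wells and luminescence read after 30 min at room temperature.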

For experiment [11], the target named is PGR (gene 5241) (UniProt P06401). The experiment can be described thus: TOX21_PR_LUC_Followup_Antagonist: Tox21 HEK293 Progesterone Receptor (PR) Antagonism Luciferase Follow-Up Assay (AID 2283938).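 Further: curve fitted upward as signal gain over DMSO baseline despite antagonist label.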 The procedure, abridged: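 Luciferase reporter in HEK293-PR-A-luc cells: 16 h compound treatment at 37C, ONE-Glo luminescence detection, DMSO as negative control and baseline.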

Experiment [12] is described as follows: CCTE_Harrill_HTTr_Viability_MCF7: CCTE's 6-hour Cell Viability Assessment for the High-Throughput Transcriptomics (HTTr) Platform, in MCF-7 cells cultured in DMEM + 10% fetal bovine serum, Harrill Lab (AID 2284010; active means hit-call score of the fitted dose curve at least 0.9, where 1 is the maximum; inactive means score below 0.9). Put shortly: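 Eight-point concentration series, six-hour exposure. Propidium iodide exclusion imaged to assess membrane integrity as a cytotoxicity readout; bidirectional fitting was done with DMSO as negative control and activity baseline.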

Experiment [13] in a line: CCTE_Harrill_HTTr_Apoptosis_MCF7: CCTE's 6-hour Apoptosis Assessment for the High-Throughput Transcriptomics (HTTr) Platform, in MCF-7 cells cultured in DMEM + 10% fetal bovine serum, Harrill Lab (AID 2284011; active means hit-call score of the fitted dose curve at least 0.9, where 1 is the maximum; inactive means score below 0.9). The procedure, abridged: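 Apoptosis in MCF-7 cells grown in DMEM with 10% fetal bovine serum was scored after a six hour exposure by high content imaging of caspase-3/7 activation (CellEvent Caspase 3/7 Green), with DMSO serving as negative control and baseline.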

Experiment [14] has as its target Estrogen receptor (Homo sapiens) (UniProt P03372). The experiment can be described thus: CCTE_Deisenroth_AIME_96WELL_LUC_Active: CCTE's 96-well Estrogen Receptor Transactivation Assay with AIME metabolic competence (ERTA luciferase; metabolism positive), Deisenroth Lab (AID 2284023). Put shortly:
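Metabolism-positive mode: induced rat hepatic S9 in alginate microspheres conditions test solutions (0.002 - 200 uM, 10 points) for 2 hours. VM7Luc4E2 ER luciferase reporter cells then exposed 24 h; positive-direction fit against 17beta-estradiol, n=4 typical.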

The target is the same in experiment [15]. Kind of experiment: CCTE_Deisenroth_AIME_96WELL_LUC_Inactive: CCTE's 96-well Estrogen Receptor Transactivation Assay without AIME metabolic competence (ERTA luciferase; metabolism negative), Deisenroth Lab (AID 2284025). The procedure, abridged: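 Metabolism-negative arm: chemicals (0.002–200 uM, 10 points) incubated 2 h with alginate-water microspheres, then medium moved onto VM7Luc4E2 cells for 24 h luciferase read-out. Positive direction vs 17beta-estradiol; n≥4 experiments.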

Experiment [16] deals with Thyroid hormone receptor alpha (Rattus norvegicus) + Thyroid hormone receptor beta (Rattus norvegicus) (UniProt P18113+P63059). Kind of experiment: TOX21_TR_LUC_GH3_Antagonist_Followup: Tox21 GH3 Thyroid Hormone Receptor Antagonism Luciferase Follow-Up Assay (AID 2283942). Put shortly: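 Luminescence read-out (ONE-Glo, 30 min at room temperature) in GH3 reporter cells challenged with 1.0 nM T3 final. Compounds ran at 92 uM to 5nM over 15 concentrations for 24 h; DMSO served as negative control and baseline.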

A further experiment has as its target THRA (gene 7067) (UniProt P10827). The experiment can be described thus: TOX21_TRA_COA_Antagonist_Followup_ratio: Tox21 Thyroid Hormone Receptor alpha Antagonism through Coactivator Recruitment Follow-Up Assay, Ratio (AID 2283953). The procedure, abridged:
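We measured antagonism of T3-type coactivator recruitment using a TR-FRET ratio (emission 520 and 495 nm) between a Tb-labelled anti-GST antibody on TRα LBD (2.5 nM) and SRC-2 peptide (200 nM). Activity was scaled between DMSO and T3 wells.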

A short description of experiment [17]: TOX21_TRB_BLA_Antagonist_Followup_viability: Viability Assessment in the Tox21 Thyroid Hormone Receptor beta Antagonism Beta-lactamase (BLA) Follow-Up Assay (AID 2283961). The procedure, abridged:
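In the same wells as the reporter read, cell health was gauged by CellTiter-Glo ATP luminescence, with signal loss indicating reduced viability. Cells had been exposed to test compounds for 18 h.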

The next experiment deals with THRB (gene 7068) (UniProt P10828). The experiment can be described thus: TOX21_TRB_COA_Antagonist_Followup_ratio: Tox21 Thyroid Hormone Receptor beta Antagonism through Coactivator Recruitment Follow-Up Assay, Ratio (AID 2283967). Put shortly:
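GST-TRb LBD 5.0 nM + 0.10% BSA, compound added; fluorescein-SRC-2 peptide 200 nM, Tb-anti-GST Ab 2 nM. TR-FRET, ex 340 / em 520:495 ratio. Norm: DMSO 0%, T3 100%.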

The nature of experiment [18]: TOX21_TR_RXR_BLA_Antagonist_Followup_viability: Viability Assessment in the Tox21 Thyroid Hormone Receptor beta Retinoid X Receptor alpha (RXRa) Antagonism Beta-lactamase (BLA) Follow-Up Assay (AID 2283979). The procedure, abridged:
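RXRa-bla HEK293T cells (2,500/well, phenol red-free DMEM, 2% charcoal-stripped FBS) were attached 5 h, then exposed to compounds at 11 concentrations in triplicate for 16 h at 37C. Viability measured by CellTiter-Glo ATP luminescence, bidirectional fitting versus DMSO.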

Sequence of Cellular tumor antigen p53 (Homo sapiens) (P04637 whole entry, looked up): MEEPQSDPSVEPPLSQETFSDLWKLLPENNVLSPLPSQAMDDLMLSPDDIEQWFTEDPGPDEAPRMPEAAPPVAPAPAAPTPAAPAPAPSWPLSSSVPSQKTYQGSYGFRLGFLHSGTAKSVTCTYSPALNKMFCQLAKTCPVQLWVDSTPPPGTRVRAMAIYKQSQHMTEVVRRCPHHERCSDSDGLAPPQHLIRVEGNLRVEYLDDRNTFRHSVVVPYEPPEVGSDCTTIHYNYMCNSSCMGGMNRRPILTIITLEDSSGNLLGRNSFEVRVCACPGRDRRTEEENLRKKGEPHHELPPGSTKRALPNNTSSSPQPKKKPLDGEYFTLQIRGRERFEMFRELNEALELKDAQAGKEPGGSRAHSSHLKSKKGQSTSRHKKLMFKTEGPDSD
Sequence of PGR (gene 5241) (P06401 whole entry, looked up): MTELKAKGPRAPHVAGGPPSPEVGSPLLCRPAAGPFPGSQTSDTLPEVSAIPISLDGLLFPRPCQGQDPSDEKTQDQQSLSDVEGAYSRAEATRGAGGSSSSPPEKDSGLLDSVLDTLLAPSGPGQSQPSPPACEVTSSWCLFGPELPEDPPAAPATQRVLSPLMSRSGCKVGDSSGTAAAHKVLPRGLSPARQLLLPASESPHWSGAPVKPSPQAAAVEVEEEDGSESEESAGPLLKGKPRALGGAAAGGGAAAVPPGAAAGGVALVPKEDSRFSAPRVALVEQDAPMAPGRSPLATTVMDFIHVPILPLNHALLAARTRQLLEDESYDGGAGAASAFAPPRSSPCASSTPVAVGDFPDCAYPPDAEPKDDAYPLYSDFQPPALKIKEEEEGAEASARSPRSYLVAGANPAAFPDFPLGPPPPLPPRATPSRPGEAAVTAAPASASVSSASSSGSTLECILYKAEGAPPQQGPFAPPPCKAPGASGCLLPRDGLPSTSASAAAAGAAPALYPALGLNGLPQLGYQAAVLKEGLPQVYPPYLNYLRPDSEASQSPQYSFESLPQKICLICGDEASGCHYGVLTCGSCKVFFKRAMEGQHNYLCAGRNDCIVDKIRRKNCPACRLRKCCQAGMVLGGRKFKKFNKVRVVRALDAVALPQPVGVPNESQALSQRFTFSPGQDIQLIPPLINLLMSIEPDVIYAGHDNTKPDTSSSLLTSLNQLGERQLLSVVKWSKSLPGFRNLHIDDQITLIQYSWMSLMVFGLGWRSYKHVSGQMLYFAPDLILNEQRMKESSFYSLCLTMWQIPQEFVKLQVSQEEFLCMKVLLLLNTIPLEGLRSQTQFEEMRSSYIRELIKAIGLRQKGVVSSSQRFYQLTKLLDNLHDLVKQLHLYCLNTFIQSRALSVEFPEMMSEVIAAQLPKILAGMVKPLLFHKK
Sequence of Estrogen receptor (Homo sapiens) (P03372 whole entry, looked up): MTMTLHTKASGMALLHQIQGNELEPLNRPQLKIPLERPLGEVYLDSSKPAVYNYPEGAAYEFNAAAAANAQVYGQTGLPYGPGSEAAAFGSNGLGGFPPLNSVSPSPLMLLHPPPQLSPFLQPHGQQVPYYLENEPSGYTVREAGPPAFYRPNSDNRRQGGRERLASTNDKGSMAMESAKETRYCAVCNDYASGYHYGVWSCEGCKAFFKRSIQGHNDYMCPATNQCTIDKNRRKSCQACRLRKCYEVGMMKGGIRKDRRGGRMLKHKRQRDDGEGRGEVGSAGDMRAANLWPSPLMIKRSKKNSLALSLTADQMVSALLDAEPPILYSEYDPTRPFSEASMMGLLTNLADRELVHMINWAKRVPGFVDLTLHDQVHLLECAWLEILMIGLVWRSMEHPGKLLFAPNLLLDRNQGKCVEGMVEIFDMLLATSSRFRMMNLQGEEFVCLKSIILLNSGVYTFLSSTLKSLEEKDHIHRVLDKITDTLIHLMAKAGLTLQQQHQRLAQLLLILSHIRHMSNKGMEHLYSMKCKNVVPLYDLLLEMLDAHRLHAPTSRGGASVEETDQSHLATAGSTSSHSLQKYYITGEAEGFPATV
Sequence of THRA (gene 7067) (P10827 whole entry, looked up, the tested form may be a part): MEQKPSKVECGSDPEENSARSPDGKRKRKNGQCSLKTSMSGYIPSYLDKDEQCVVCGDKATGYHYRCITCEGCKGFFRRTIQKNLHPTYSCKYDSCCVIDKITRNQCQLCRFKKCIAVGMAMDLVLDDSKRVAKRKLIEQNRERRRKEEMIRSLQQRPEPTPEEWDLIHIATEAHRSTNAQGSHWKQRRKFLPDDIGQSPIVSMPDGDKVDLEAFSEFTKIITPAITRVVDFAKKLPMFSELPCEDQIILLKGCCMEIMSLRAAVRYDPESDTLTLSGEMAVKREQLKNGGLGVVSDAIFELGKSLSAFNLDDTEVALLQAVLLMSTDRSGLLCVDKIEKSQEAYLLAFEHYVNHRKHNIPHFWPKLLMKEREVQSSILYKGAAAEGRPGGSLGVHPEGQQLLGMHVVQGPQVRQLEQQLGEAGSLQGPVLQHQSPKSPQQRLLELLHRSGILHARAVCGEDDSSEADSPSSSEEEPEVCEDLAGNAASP
Sequence of THRB (gene 7068) (P10828 whole entry, looked up, the tested form may be a part): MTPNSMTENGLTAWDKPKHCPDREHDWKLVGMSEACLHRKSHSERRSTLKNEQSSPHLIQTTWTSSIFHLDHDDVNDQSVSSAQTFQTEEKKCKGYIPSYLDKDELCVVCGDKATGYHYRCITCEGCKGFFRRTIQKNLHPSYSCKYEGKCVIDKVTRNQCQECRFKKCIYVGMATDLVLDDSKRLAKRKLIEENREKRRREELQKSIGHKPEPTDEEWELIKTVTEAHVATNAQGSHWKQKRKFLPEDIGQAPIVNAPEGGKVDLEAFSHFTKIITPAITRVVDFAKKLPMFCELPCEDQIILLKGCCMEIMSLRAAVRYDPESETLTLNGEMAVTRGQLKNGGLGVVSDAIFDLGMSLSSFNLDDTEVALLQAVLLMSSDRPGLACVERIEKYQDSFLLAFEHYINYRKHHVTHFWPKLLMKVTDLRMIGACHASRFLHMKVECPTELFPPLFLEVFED

For `Cc1ccccc1N1CCN(CCc2nnc3n2CCCC3)CC1`, the result in [1], in [2], in experiment [3], in experiment [4], in experiment [5] and in experiment [6] was inactive.

Turning to `O=[N+]([O-])c1ccc2c(c1)Cc1ccccc1-2`, the compound was classed as inactive in experiment [1], in experiment [2], in experiment [3], in [4], in experiment [7] and in [5]. The result in [6], in experiment [9], in experiment [10], in experiment [12], in experiment [13] and in experiment [14] was inactive. For the same compound, the AC50 in the experiment with PGR (gene 5241) [8] is 25 µM (active); with PGR (gene 5241) [11], 31 µM (active); in [15], 26.8 µM (active).

Consider `N#CCC(=O)NN`, for which the compound was called inactive in [1], in [2], in [3], in [4], in experiment [5] and in experiment [6].

On to `CC(NNC(=O)c1ccccc1)c1ccccc1` (centres undefined), for which the outcome in experiment [1], in experiment [2], in experiment [3], in [4], in experiment [7] and in [6] was inactive.

With `CCN[C@H]1CN(CCCOC)S(=O)(=O)c2sc(S(N)(=O)=O)cc21`, the outcome in [1], in experiment [2], in [3], in [4], in experiment [7] and in experiment [6] was inactive.

With `O=S(=O)(O)CCO`, the result in experiment [1], in experiment [2], in experiment [3], in [4], in experiment [5] and in [6] was inactive.

For the compound `CC(C)(O)C(=O)O`, the compound was called inactive in experiment [1], in experiment [2], in experiment [3], in experiment [4], in [7] and in [6].

For `CC(=O)N[C@H]1[C@H]([C@H](O)[C@H](O)CO)OC(C(=O)O)=C[C@@H]1N=C(N)N`, the outcome in [1], in experiment [2], in experiment [3], in experiment [4], in experiment [5] and in [6] was inactive.

Take `C=CCOc1ccc(CC(=O)O)cc1Cl`: the result in [1], in experiment [2], in [3], in experiment [4], in experiment [5] and in [6] was inactive.

Regarding `CCCCCOc1ccc(C2SC(=O)NC2=O)cc1OCC` (centres undefined), the result in [1], in [2], in experiment [3], in [4], in experiment [7] and in experiment [5] was inactive. In addition, the result (in [6]; in experiment [16]; in the experiment with THRA (gene 7067); in experiment [17]; in experiment [18]) was inactive. Besides, the AC50 with THRB (gene 7068) was 10.8 µM (active).

Take `CC(CCC(=O)O)C(=O)O` (centres undefined): the compound was called inactive in experiment [1], in experiment [2], in [3], in experiment [4], in [7] and in experiment [6].

Turning to `CCCCCCCCCCCC[N+](C)(C)CC(=O)O`, the outcome in experiment [1], in experiment [2], in experiment [3], in experiment [4], in experiment [7] and in experiment [6] was inactive.

With `C[C@@H](O)[C@H]1C(=O)N2C(C(=O)O)=C(S[C@@H]3CN[C@H](C(=O)N(C)C)C3)[C@H](C)[C@H]12`, the call in [1], in experiment [2], in experiment [3], in experiment [4], in experiment [5] and in [6] was inactive.

As for `NCCNCCO`, the call in experiment [1], in experiment [2], in experiment [3], in [4], in [7] and in [6] was inactive.

What is called AC50 is the midpoint of the concentration-response curve, whichever way the signal moves.
